FLuc inh: Photinus pyralis luciferase inhibition; AID 1347043; purified P. pyralis luciferase, luminescence, biochemical; hit rate 2.5% among 76,000; Potency, µM (titrated, usually from 115 µM), hits mostly inhibitors; also: % is scaled to controls: 0 for no effect and ±100 for the full control effect; nearly all actives have a fitted effect of over 65% in size
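Luminescence read by CCD imaging after purified firefly luciferase (10nM final) was added to substrate buffer holding 10uM D-luciferin and 10uM ATP, pH 7.5, pre-dosed with compound.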
HEK cytotox: kills HEK 293 cells. HEK 293 viability, ATP luminescence (CellTiter-Glo), 48-72 h. Potency, µM (titrated, usually from 115 µM), for inactives: at the top dose activity change, negative = cytotoxicity, usual class: inhibitors. hit rate 6.6% among 94,000. AID 1345083; also: % is scaled to controls: 0 for no effect and ±100 for the full control effect; nearly all actives have a fitted effect of over 60% in size
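HEK 293 seeded at 250 cells/well receive compound via pintool. After 48 or 72 hr at 37 degree Celsius, 5% CO2 and 95% humidity, CellTiter-Glo is dispensed and luminescence read following 10 min at room temperature.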
hNpr1 antagonist: blocks ANP-stimulated signaling of human Npr1 receptor; P16066; HEK293 hNpr1 GloSensor cGMP, ANP-stimulated luminescence; Potency, µM (highest dose often 46.3 µM), for inactives: at the top dose activity change, negative = inhibition, most hits filed as inhibitors; hit rate 1.6% among 76,000; calls by dose curve; also: % is scaled to controls: 0 for no effect and ±100 for the full control effect; nearly all actives have a fitted effect of over 60% in size
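Compound pre-incubated 30 min at room temperature on GloSensor-loaded HEK293 cells stably carrying hNpr1 and the pGS-40F cGMP biosensor. Stimulation uses hNppA at 0.1 nM final; luminescence is taken at baseline and 20 min post-agonist.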
3T3 cytotox: kills NIH 3T3 cells; NIH 3T3 viability, CellTiter-Glo ATP luminescence, 48-72 h; Potency, µM (highest dose often 96.7 µM), without a hit: at the top dose activity change, negative = cytotoxicity, usual class: inhibitors; hit rate 4.3% among 94,000; also: % is scaled to controls: 0 for no effect and ±100 for the full control effect; nearly all actives have a fitted effect of over 55% in size
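First NIH 3T3 cells are plated at 400 cells/well; next compound is pinned in; then plates incubate 48 or 72 hr at 37 °C; finally CellTiter-Glo is added and luminescence read after 10 min.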
Npr1 antag conf: confirmation of human Npr1 natriuretic peptide receptor antagonists; Potency, µM (titrated, usually from 57.6 µM), for inactives: at the highest dose activity change, negative = inhibition, hits mostly inhibitors; shares compounds with hNpr1 antagonist; hit rate 76% among 1,400; HEK293 hNpr1 cGMP GloSensor luminescence, ANP-stimulated; calls by dose curve; also: nearly all actives have a fitted effect of over 70% in size
NPR2 antag: hNpr2 antagonism, selectivity versus Npr1 | HEK293 hNpr2 GloSensor cGMP luminescence, CNP-stimulated | hit rate 67% among 1,400 | shares compounds with hNpr1 antagonist | Potency, µM (doses to about 57.6 µM), for the others: at the highest dose activity change, negative = inhibition, most hits filed as inhibitors | AID 1347046; calls by dose curve; also: nearly all actives have a fitted effect of over 70% in size
FLuc inh counter: FLuc enzyme inhibition, Npr1 counter-screen | shares compounds with hNpr1 antagonist | purified FLuc enzyme, luminescence, Km substrate | Potency, µM (highest dose often 57.6 µM), for inactives: top-dose activity change, negative = inhibition, most hits filed as inhibitors | hit rate 0.7% among 1,400; also: 0% is about no effect
GloSensor ctrl: reduces cGMP signal in GloSensor control cells; shares compounds with hNpr1 antagonist; hit rate 69% among 1,400; HEK293 GloSensor cGMP, SNP-stimulated, luminescence; AID 1347051; Potency, µM (top dose mostly 57.6 µM), for the others: at the top dose activity change, negative = inhibition, most hits filed as inhibitors; calls by dose curve; also: % is scaled to controls: 0 for no effect and ±100 for the full control effect; nearly all actives have a fitted effect of over 70% in size
An asterisk follows results filed as active; i = inactive; ? = inconclusive; / = no result shown; [ ] = another dose, or the depositor's remark. Most compounds without a hit are left out; they make up all but 11% or so of the library. Unless noted, calls follow the shape of the dose curve; as a rule, active = well fitted curve in the direction sought with a large enough effect; inconclusive = small, poorly fitted or top-dose-only effect, or another doubt; inactive = no such curve, though single readings can be large; an effect the other way counts as inactive or inconclusive. Potency is read from the fitted curve at half-maximal effect.

SMILES	FLuc inh	HEK cytotox	hNpr1 antagonist	3T3 cytotox	Npr1 antag conf	NPR2 antag	FLuc inh counter	GloSensor ctrl
COc1cccc(CN2Cc3nc(-c4ccncc4)ccc3OCC2=O)c1	i	?	-29%[70.6 µM]	?	/	/	/	/
CC(=O)N1CCc2cc(S(=O)(=O)CCC(=O)N3CCC(CCOc4ccccc4)C3)ccc21 (stereo not drawn)	i	-17%	10µM*	-20%	27µM*	?	3%	?
Cc1ccccc1C(=O)N1CCN(C(=O)c2nc3cccnc3n(CCc3ccccc3)c2=O)CC1	/	?	/	-29%	/	/	/	/
Brc1ccc(CN2CCC(c3nc4ccncc4[nH]3)C2)cc1 (stereo not drawn)	i	?	11µM*	?	24µM*	22µM*	-1%	?
O=S(=O)(c1cccc(F)c1)N1CCC2(CC1)CC(Cc1nc(C3CC3)no1)CCO2 (stereo not drawn)	i	45µM*	11µM*	?	24µM*	24µM*	3%	22µM*
CN(C)CCNC(=O)c1nc2nc(-c3ccccc3)c(-c3cccc(CO)c3)cc2n1C	i	?	-1%[70.6 µM]	?	/	/	/	/
O=C(c1ccc(Cl)cc1)N1CCC(n2cc(-c3nc(-c4ccccc4)no3)nn2)CC1	i	?	16µM*	?	22µM*	22µM*	-19%	22µM*
OC1CC(c2cc(N3CCC(CCn4cccn4)CC3)ncn2)C1 (stereo not drawn)	i	?	7.9µM*	?	14µM*	12µM*	0%	9.7µM*
COc1ccc(CNC(=O)c2cc3n(n2)CC(c2ccc(Cl)cc2)OC3)cc1 (stereo not drawn)	i	32µM*	22µM*	?	27µM*	22µM*	-6%	22µM*
CC(=O)c1cccc(NC(=O)O[C@@H]2CO[C@H]3[C@@H]2OC[C@@H]3NC(=S)Nc2cccc3ccccc23)c1	i	?	8.9µM*	?	12µM*	17µM*	0%	14µM*
COc1cccc(N2CCN(c3nc(C(=O)NCc4ccccc4F)cs3)CC2)c1	i	45µM*	13µM*	?	27µM*	?	-3%	?
O=C(c1ccc(-c2cncnc2)cc1)N1CCC(N[S+](=O)([O-])c2ccccc2)CC1	/	-13%	/	-16%	/	/	/	/
COCCn1c(=O)c(C(=O)NCC(F)(F)F)nc2cccnc21	/	-8%[172 µM]	/	i	/	/	/	/
CN1Cc2nc(-c3cnn(C)c3)ccc2OCC1=O	i	-2%[230 µM]	5%[70.6 µM]	?	/	/	/	/
O=C(NCc1cccs1)c1csc(N2CCN(c3ccccc3F)CC2)n1	i	?	-28%	?	?	?	-2%	?
CCOc1ccc(CC(=O)N2CCC(Cc3nc(-c4ccc(F)cc4)no3)CC2)cc1	i	?	6.3µM*	?	5.4µM*	6.1µM*	6%	4.8µM*
COc1ncccc1-c1ncc2c(n1)OCCN(c1ccccc1)C2=O	i	0%[172 µM]	-1%[70.6 µM]	?	/	/	/	/
COc1ccc(-c2nnc(C[C@@H]3C[C@@H](C(C)C)[C@H](CNc4ccccn4)C=C3C)o2)cc1	i	25µM*	16µM*	35µM*	22µM*	28µM*	-1%[86.2 µM]	22µM*
Cc1cc(C)c(CNC(=O)c2nc(-c3ccccc3)cc3c2ccn3C(C)C)c(=O)[nH]1	i	?	-11%[70.6 µM]	?	/	/	/	/
COc1ccc(C2Cn3nnc(C(=O)N4CCN(C(=O)c5ccc(C)s5)CC4)c3CO2)cc1 (stereo not drawn)	i	?	?	?	24µM*	24µM*	0%	24µM*
O=C(OCc1ccccc1)N1CCC2(CC1)C(=O)NN=C2c1cccnc1	i	?	?	?	19µM*	22µM*	1%	17µM*
COC(=O)CNC(=O)[C@@H]1CCCN1c1nccc(Nc2ccccc2OC)n1	/	-23%	/	-30%	/	/	/	/
O=C1CCN(Cc2cccc(F)c2)CCCC(CO)CCN1 (stereo not drawn)	i	-5%	-1%	-12%	/	/	/	/
O=C(c1cc(F)ccc1F)N1CCN(c2cc(-c3ccc(Cl)cc3)[nH]n2)CC1	i	35µM*	?	28µM*	27µM*	24µM*	1%	31µM*
CCc1nc2c(c(-c3ccc(OC)cc3)n1)CCN(C(=O)c1ccccc1)CC2	/	-10%	/	?	/	/	/	/
SMILES	FLuc inh	HEK cytotox	hNpr1 antagonist	3T3 cytotox	Npr1 antag conf	NPR2 antag	FLuc inh counter	GloSensor ctrl
CC(C)C(=O)NCC1CN(Cc2ccccc2)C(=O)c2c(ccnc2-c2ccc(OCC(=O)O)cc2)O1 (stereo not drawn)	i	25µM*	5.6µM*	?	5.4µM*	6.1µM*	3%	4.8µM*
COCCNC(=O)c1cc(-c2ccsc2)nc2c1cnn2C	/	-9%[172 µM]	/	?	/	/	/	/
COc1cccc(CCC(=O)N2CCC(Cc3nc(C4CCOCC4)no3)CC2)c1	i	-9%	-17%	-9%	/	/	/	/
CCC1Oc2ccc(NC(=O)c3ccccc3OC(C)=O)cc2CN(Cc2ccccc2F)C1=O (stereo not drawn)	i	25µM*	0.71µM*	14µM*	24µM*	24µM*	-4%	22µM*
Fc1cccc(CN2CCC(Oc3ccc(-c4noc(C5CC5)n4)cc3)C2)c1 (stereo not drawn)	i	?	20µM*	?	27µM*	?	0%	?
CS(=O)(=O)N1CCCC(C(=O)N2CCC(c3ccccc3)CC2)C1 (stereo not drawn)	/	2%	/	-15%	/	/	/	/
CC(c1cc2ccccc2[nH]1)N(C)C(=O)C1CCN(CC(N)=O)CC1 (stereo not drawn)	i	-4%	-1%	-6%	/	/	/	/
CCCc1ccc(S(=O)(=O)NC2CCN(c3ccc(=O)n(CC4CC4)n3)CC2)cc1	i	?	10µM*	?	12µM*	15µM*	-1%	14µM*
CCOC(=O)C1(Cc2ccc(Cl)cc2)CCN(C(=O)c2cc(C)oc2C)CC1	i	20µM*	13µM*	25µM*	22µM*	22µM*	-6%	19µM*
CCN(CC)Cc1nc(C2(O)CCN(C3CCC3)CC2)cs1	i	?	2%[70.6 µM]	-16%[174 µM]	/	/	/	/
COc1ccccc1-c1ncc(CNc2ncncn2)s1	i	?	-1%	-30%	/	/	/	/
